# IL1B secr inh: blocks inflammasome-driven IL-1 beta release | THP-1 LPS/ATP IL-1B secretion, AlphaLISA, 16 h; hits give low values | activity change, % at 57.5 µM | 360,000 tested, 4.7% active; in the data active = activity change below about -50%; inconclusive = mostly about -30% to -49%; note: % is set by controls: 0 for no effect and ±100 for the full control effect
#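 Secreted IL-1B measured by AlphaLISA bead assay after 16 h compound exposure of THP-1 cells; compounds (final up to 57.5 uM) added 1 h before LPS (250 ng/mL) and ATP (1.25 mM) stimulation; lower signal means less secretion.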
# DT40 TDP1 CPT: DT40-hTDP1 cell growth loss with CPT; Potency, µM (highest dose often 46.2 µM), for inactives: at the top dose activity change, negative = growth inhibition, usual class: inhibitors; AID 686979; 420,000 tested, 12% active; chicken DT40 Tdp1-/-;hTDP1 cells + 20 nM CPT, ATP luminescence, 48 h; note: potency is the fitted concentration of half-maximal effect; % is set by controls: 0 for no effect and ±100 for the full control effect; nearly all actives have a fitted effect of over 55% in size
#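 Cell growth measured by CellTiter-Glo luminescence after a minimum 48 h, 37 C compound exposure with 20 nM CPT in Tdp1-knockout DT40 cells stably expressing hTDP1, seeded 400/well; qHTS titration format.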
# TGFb inhibitor: blocks TGF-b signaling; Potency, µM (top dose mostly 46.1 µM), without a hit: at the highest dose activity, negative = inhibition, actives largely listed as inhibitors; 410,000 tested, 1.2% active; HepG2 CAGA-GFP TGF-b/SMAD3 reporter, GFP fluorescence, 18 h; TGF-beta stimulated, 500 pg/mL final; note: potency is the fitted concentration of half-maximal effect; % is set by controls: 0 for no effect and ±100 for the full control effect; nearly all actives have a fitted effect of over 65% in size
#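 Using HEPG2 CAGA-GFP reporter cells at 1000 cells/well, we pinned test compounds, stimulated with recombinant TGF-beta (500 pg/mL final) and measured total well GFP after 18 h.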
# S-ASM inh: human S-ASM enzyme inhibition; P17405; placental ASM, HMU-PC fluorogenic substrate, 60 min; Potency, µM (doses to about 57.5 µM), for inactives: at the top dose activity change, negative = inhibition, hits mostly inhibitors; 340,000 tested, 0.006% active; note: potency is the fitted concentration of half-maximal effect
# Target sequence (P17405 47-631 limits assumed): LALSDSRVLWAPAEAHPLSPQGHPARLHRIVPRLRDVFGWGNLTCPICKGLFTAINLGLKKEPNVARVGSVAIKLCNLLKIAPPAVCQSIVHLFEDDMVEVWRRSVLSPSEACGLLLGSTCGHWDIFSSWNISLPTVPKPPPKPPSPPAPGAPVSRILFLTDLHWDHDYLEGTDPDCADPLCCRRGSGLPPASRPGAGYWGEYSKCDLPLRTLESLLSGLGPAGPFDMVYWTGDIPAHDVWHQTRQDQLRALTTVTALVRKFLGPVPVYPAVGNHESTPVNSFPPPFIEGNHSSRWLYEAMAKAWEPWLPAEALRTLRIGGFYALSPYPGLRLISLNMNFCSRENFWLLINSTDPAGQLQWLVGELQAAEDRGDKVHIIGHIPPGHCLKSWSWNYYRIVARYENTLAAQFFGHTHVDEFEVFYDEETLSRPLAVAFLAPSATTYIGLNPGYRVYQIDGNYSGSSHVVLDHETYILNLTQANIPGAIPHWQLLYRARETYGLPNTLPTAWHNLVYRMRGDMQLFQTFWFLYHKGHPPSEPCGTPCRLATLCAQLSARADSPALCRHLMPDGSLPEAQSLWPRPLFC
#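 Steps: dispense placental human ASM, pin compound, wait 10 min at room temperature, add HMU-PC0 substrate at 9 uM final, incubate 60 min at 37 °C, add stop solution raising pH to 10, read fluorescence.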
# TDP1 cell noCPT: qHTS for Inhibitors of human tyrosyl-DNA phosphodiesterase 1 (TDP1): qHTS in cells in absence of CPT; DT40 Tdp1-/- hTDP1 cells, no CPT, ATP luminescence, 48 h; Potency, µM (highest dose often 46.2 µM), without a hit: at the highest dose activity change, negative = growth inhibition, most hits filed as inhibitors; 420,000 tested, 15% active; note: potency is the fitted concentration of half-maximal effect; % is set by controls: 0 for no effect and ±100 for the full control effect; nearly all actives have a fitted effect of over 55% in size
#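 Growth kinetics read by CellTiter-Glo luminescence after ≥48 hr at 37 °C. Cells: DT40 Tdp1-/- stably carrying human TDP1, 400 per well, compound exposure in the absence of CPT (DMSO vehicle).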
# HepG2 viability: counter-screen for TGF-b inhibitors: cytotoxicity in HepG2 cells; Potency, µM (top dose mostly 46.1 µM), for inactives: at the top dose activity change, negative = cytotoxicity, most hits filed as cytotoxic; HepG2 CAGA-GFP viability, ATP luminescence, 18 h; 410,000 tested, 0.76% active; AID 588856; note: potency is the fitted concentration of half-maximal effect
#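 CellTiter-Glo luminescence gave cytotoxicity after 18 hours at 37 degrees C. The cells were HepG2 CAGA-GFP in 1% FBS DMEM, stimulated with 500 pg/mL TGF-beta after compound addition. %Activity was normalised to no-cell wells (complete cell-killing) and DMSO (no toxicity), and curves were fitted and classified.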
# Starred values were filed as active, the others as inactive; u = inconclusive; x = no result given. An excerpt weighted towards active compounds, which were near 19% of everything screened. Unless noted, calls come from the whole dose curve; as a rule, active = well fitted curve in the direction sought with a large enough effect; inconclusive = small, poorly fitted or top-dose-only effect, or another doubt; inactive = no such curve, though single readings can be large; an effect the other way counts as inactive or inconclusive.
SMILES,IL1B secr inh,DT40 TDP1 CPT,TGFb inhibitor,S-ASM inh,TDP1 cell noCPT,HepG2 viability
CCOC(=O)C1CCN(C(=O)c2ccc3c(=O)n4nc(Nc5ccccc5)sc4nc3c2)CC1,-22,21µM*,u,x,15µM*,-57%
Cc1nc(-c2ccccc2)nc2n[nH]c(N)c12,0,-2%,-7%,-5%,-4%,7%
CC(C)Oc1ccc(CNC(=O)Cn2nc(N3CCN(c4ccccc4)CC3)ccc2=O)cc1,x,u,u,x,u,-25%
COc1cc(CNc2nc3c(C)cc(C)cc3s2)ccc1O,-17,u,0%,-15%,21µM*,-17%
COC(=O)[C@]12CCCCC=C1N(Cc1ccc3c(c1)OCO3)C(=O)[C@H](CC(=O)N1CCCCC1)C2,-9,u,x,x,u,x
COc1ccc(Cn2nc(-c3ccccc3)c(N3CCCCC3)cc2=O)cc1,-232*,u,u,-3%,12µM*,22µM*
CN(C)C(=O)c1ccc(-c2ccc3ncnc(Nc4ccccc4)c3c2)cc1,x,u,x,x,1.5µM*,x
Cc1occc1-c1nnc(SCC(=O)N2CCc3ccccc32)o1,-9,16µM*,10%,0%,21µM*,-32%
COc1ccc(-c2noc(CSc3nnc(Cc4ccccc4)n3-c3ccc(Cl)cc3)n2)cc1,u,u,u,-19%,u,-18%
CC1=NN(C(N)=S)C(=O)C1N=Nc1ccccc1O (stereo not given),25,17%,17%,-6%,-2%,-1%
O=C(CSc1nc2ccc(Nc3nc(N4CCOCC4)nc(N4CCOCC4)n3)cc2s1)Nc1ccccc1F,40,6.5µM*,1%,-5%,5.8µM*,-8%
O=C(Nc1ccc(OC(F)(F)F)cc1)c1ccc2nccnc2c1,4,-96%,-16%,4%,u,-3%
CCn1ccnc1CN(C)Cc1cn(-c2cccc(C)c2)nc1-c1cccc(F)c1,-62*,16µM*,u,-6%,u,-106%
COc1cc(NC(=O)N2c3ccccc3Sc3ccccc32)c(C(=O)O)cc1OC,3,-3%,3%,13%,-6%,-6%
Cc1ccc(N=Cc2c(O)n(-c3cc(Cl)ccc3N3CCOCC3)c(=O)c3ccccc23)cc1C,u,7.3µM*,1%,2%,6.5µM*,-15%
Cn1nc(-c2ccccc2)c(CSc2ccccc2)c1Cl,-3,u,-4%,-7%,u,-14%
Cc1nc(-c2cccc(S(=O)(=O)N3CCCCC3)c2)cs1,-89*,-14%,u,0%,-26%,-32%
CCOc1ccccc1NC(=O)C1CCN(S(=O)(=O)c2ccc3[nH]c(=O)oc3c2)CC1,x,u,-6%,x,u,-19%
Fc1cccc(Nc2ncnc3c2cnn3-c2ccccc2)c1,-10,u,u,-7%,16µM*,-35%
Cc1ccc(C)c(Nc2nn3c(=O)c4ccc(C(=O)NC5CCCCC5)cc4nc3s2)c1,x,7.3µM*,12%,x,8.2µM*,-36%
Cc1nc2sccn2c(=O)c1S(=O)(=O)NCC1CCN(Cc2ccc(Cl)cc2)CC1,12,u,1%,x,u,-38%
Cc1ccc(C)c(N2CCN(c3ccc(N4C(=O)COCC4=O)cc3[N+](=O)[O-])CC2)c1,27,0%,-2%,-2%,-8%,16%
